Compounds with a hit are over-represented: about 2.8% of the library has one in this group of screens.
SENP8 block-1 – SENP8 protease inhibitors, primary screen, biochemical, luminescence | Sentrin-specific protease 8 (Homo sapiens), Q96LD8 | purified SENP8, Z-RLRGG-aminoluciferin cleavage | inhibition, % at 10 µM | hit rate 1.2% among 330,000 | AID 2540, 2010; in the data active = inhibition above about 50%
Target sequence (Q96LD8 whole entry, looked up): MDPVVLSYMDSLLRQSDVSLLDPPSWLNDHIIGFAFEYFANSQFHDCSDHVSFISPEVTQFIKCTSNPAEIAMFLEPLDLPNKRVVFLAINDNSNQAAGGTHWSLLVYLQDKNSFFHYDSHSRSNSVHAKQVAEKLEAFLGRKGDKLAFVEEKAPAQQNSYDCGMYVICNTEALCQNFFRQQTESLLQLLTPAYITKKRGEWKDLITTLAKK
SENP8 block-2 – human SENP8 protease inhibitors, primary screen, biochemical, fluorescence, Nedd8 protein substrate, uHTS | Sentrin-specific protease 8 (Homo sapiens), Q96LD8 | recombinant SENP8 | inhibition, % at 20 µM | hit rate 0.64% among 360,000 | AID 602440, 2012; in the data active = inhibition mostly above about 40%, no sharp cut-off; inactive = mostly below about 27%
SENP6 inh – SENP6 protease inhibitors, primary screen, biochemical, luminescence, uHTS; Recombinant SENP6 catalytic domain, aminoluciferin luminescence; inhibition, % at 10 µM; hit rate 1.8% among 330,000; AID 2599, 2010;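 active = inhibition above about 50% at the single tested dose, limit read from the data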
SENP7 inh – SENP7 protease inhibitors, primary screen, biochemical, luminescence, uHTS; Sentrin-specific protease 7 (Homo sapiens), Q9BQF6; recombinant SENP7, Z-RLRGG-aminoluciferin luminescence, 40 min; inhibition, % at 5 µM; hit rate 1.5% among 330,000; AID 434973, 2010;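 active = inhibition above about 50% at the single test dose, limit read from the data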
HSP90 inh – HSP90 inhibitors, primary screen, cell lysate, luminescence | Rabbit reticulocyte lysate, luciferase refolding luminescence, 3 h | inhibition, % at 5.6 µM | hit rate 0.91% among 290,000 | AID 1789, 2009;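 active = inhibition above the screen-wide mean plus 3 SD, computed separately per campaign, cut at about 16% in these data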;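 note: inhibitors lower the luminescence because luciferase stays unfolded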
SENP8 conf – SENP8 protease inhibitors, retest, confirmation, biochemical, luminescence, single concentration; shares compounds with SENP7 inh; Recombinant SENP8, Z-RLRGG-aminoluciferin luminescence, 60 min; inhibition, % at 12.5 µM; hit rate 40% among 6,200; AID 488912, 2010;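 active = mean inhibition across replicates above about 50%, limit read from the data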
SENP6 confirm – SENP6 protease inhibitors, confirmation, biochemical, luminescence, single concentration. shares compounds with SENP7 inh. inhibition, % at 12.5 µM. hit rate 58% among 6,200. recombinant SENP6, Z-RLRGG-aminoluciferin luminescence
SENP7 conf – SENP7 protease inhibitors, retest, confirmation, biochemical, luminescence, single concentration | shares compounds with SENP7 inh | recombinant SENP7, Z-RLRGG-aminoluciferin luminescence, 40 min | inhibition, % at 12.5 µM | hit rate 69% among 6,200 | AID 488917, 2010
Casp3 SENP sel – caspase-3 protease inhibitors, confirmation, selectivity assay for SENP inhibitor project, biochemical, single concentration | hit rate 60% among 6,200 | inhibition, % at 12.5 µM | AID 488918, 2010 | purified caspase-3, Z-DEVD-aminoluciferin luminescence, 60 min | shares compounds with SENP7 inh;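 active = mean inhibition above about 50%, limit read from the data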
Target sequence (P42574 28-227 limits assumed): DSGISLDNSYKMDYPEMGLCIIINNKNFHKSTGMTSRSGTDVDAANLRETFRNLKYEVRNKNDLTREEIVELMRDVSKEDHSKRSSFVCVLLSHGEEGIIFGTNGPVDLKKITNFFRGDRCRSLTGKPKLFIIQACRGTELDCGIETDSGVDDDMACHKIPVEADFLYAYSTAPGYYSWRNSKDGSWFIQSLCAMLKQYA
Luc interf – luminescence interference (SENP counter-screen). hit rate 39% among 6,200. inhibition, % at 12.5 µM. shares compounds with SENP7 inh. Pre-incubated SENP8/Z-RLRGG-aminoluciferin, luciferase luminescence interference. AID 488919;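 active = mean inhibition above about 50% when retested at one dose, limit read from the data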
Large screens that a line does not name were inactive (follow-up assays come after a bar, where shown).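 Rule for the calls, unless noted: active = mean inhibition above about 50% in the one-dose retest (limit read from the data); inactive = the rest.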

Cc1ccc2cccc(N)c2n1	SENP6 inh 52, SENP7 inh 55 | SENP8 conf inactive | SENP6 confirm inactive | SENP7 conf inactive | Casp3 SENP sel inactive | Luc interf inactive
CCN(CC(=O)c1c(N)n(C)c(=O)n(C)c1=O)c1cccc2ccccc12	SENP8 block-1 54, SENP6 inh 84 | SENP8 conf inactive | SENP6 confirm inactive | SENP7 conf inactive | Casp3 SENP sel inactive | Luc interf inactive
O=C1NC(c2ccccc2Br)=N/C1=C\c1ccco1	none
O=C(NCCc1ccc(Cl)cc1)c1ccc2c(c1)OCO2	none
Cc1ccc2oc(-c3ccco3)nc2c1	SENP6 inh 66, SENP7 inh 55 | SENP8 conf inactive | SENP6 confirm inactive | SENP7 conf 76 | Casp3 SENP sel inactive | Luc interf inactive
COCCNC(=O)c1c(N)n(CCCn2ccnc2)c2nc3ccccc3nc12	SENP6 inh 89, SENP7 inh 67 | SENP8 conf inactive | SENP6 confirm inactive | SENP7 conf inactive | Casp3 SENP sel inactive | Luc interf inactive
COCCCNc1nc2c(c(=O)n(Cc3ccc(F)cc3)c(=O)n2C)n1C	none
O=C(O)c1cccc(Nc2ccc([N+](=O)[O-])cn2)c1	SENP8 block-1 89.5, SENP6 inh 91.2, SENP7 inh 92.6 | SENP8 conf 92.0 | SENP6 confirm 92.4 | SENP7 conf 100.6 | Casp3 SENP sel 82.7 | Luc interf 93.1
O=C(NCC1CCCCC1)c1ccco1	none
Cc1nonc1OCCN1CCN(c2ccccc2[N+](=O)[O-])CC1	none
COc1ccc2c(c1)CCC/C2=N/OC(=O)c1ccccc1OC	none
COc1cccc(C(=O)Cn2c(=N)n(C)c3ccccc32)c1	SENP6 inh 64 | SENP8 conf inactive | SENP6 confirm inactive | SENP7 conf inactive | Casp3 SENP sel inactive | Luc interf inactive
CN(C)c1ccc(/C=N/NC(=O)c2ccnn2C)cc1	SENP8 block-1 90.7, SENP6 inh 95.4, SENP7 inh 97.5 | SENP8 conf 90.1 | SENP6 confirm 90.3 | SENP7 conf 98.2 | Casp3 SENP sel 94.9 | Luc interf 87.6
Fc1ccc(-c2nc3ccccc3[nH]2)cc1	SENP8 block-1 64.4, SENP6 inh 83.1, SENP7 inh 83.4 | SENP8 conf inactive | SENP6 confirm 64.1 | SENP7 conf 88.9 | Casp3 SENP sel 83.6 | Luc interf 72.0
CCn1ccnc1CN(C)C(=O)c1cc(COc2ccc(OC)c3ccccc23)on1	none
Cc1nc2ccc(-c3nc4ccccc4o3)cc2[nH]1	SENP7 inh 62 | SENP8 conf 63 | SENP6 confirm 59 | SENP7 conf 84 | Casp3 SENP sel 60 | Luc interf 64
CC(=O)C1=C(C)NC(=O)NC1c1cccc([N+](=O)[O-])c1O (stereo not given)	none
CCOC(=O)C1CCN(C(=O)c2cc3cc(F)ccc3[nH]2)CC1	none
O=C(O)c1cccc(C(=O)Cc2ccccc2)c1	SENP8 block-1 55.5, SENP6 inh 74.6 | SENP8 conf 62.6 | SENP6 confirm 60.1 | SENP7 conf 87.7 | Casp3 SENP sel 91.5 | Luc interf 73.8
CCN(C(=O)COC(=O)CNS(=O)(=O)c1ccc(C)cc1)C1CCS(=O)(=O)C1 (stereo not given)	none (no result: SENP8 block-1, SENP6 inh, SENP7 inh, HSP90 inh)
CC(C)(C)c1cc(N2CCOCC2)n2ncc(-c3ccccc3)c2n1	none
CCCCn1c(CN2CCOCC2)nc2c1c(=O)n(C)c(=O)n2C	none
COc1cc(OC)c2c(=O)cc(-c3cccnc3)oc2c1	none (no result: SENP8 block-1, SENP6 inh, SENP7 inh)
COc1cc(CNC(=O)C2CC2)ccc1OCc1ccccc1	SENP6 inh 54.7 | SENP8 conf inactive | SENP6 confirm inactive | SENP7 conf 77.6 | Casp3 SENP sel 75.8 | Luc interf inactive
CN(C)c1ccc(/C=C2\CCC/C(=C\c3ccccc3)C2=O)cc1	none (no result: SENP8 block-1, SENP6 inh, SENP7 inh)
Nc1nc(-c2ccc3c(c2)CCCC3)cs1	SENP8 block-1 53, SENP6 inh 79, SENP7 inh 56 | SENP8 conf 65 | SENP6 confirm 75 | SENP7 conf 91 | Casp3 SENP sel 51 | Luc interf 70
Brc1ccc(-c2nc(-c3ccncc3)no2)o1	none
CCn1c(Cc2ccccc2)nnc1SCC(=O)Nc1nccs1	SENP7 inh 82.0 | SENP8 conf inactive | SENP6 confirm inactive | SENP7 conf inactive | Casp3 SENP sel inactive | Luc interf inactive
Cc1ccc(S(=O)(=O)CCC(=O)Nc2nc(-c3ccncc3)cs2)cc1	SENP6 inh 52 | SENP8 conf inactive | SENP6 confirm inactive | SENP7 conf inactive | Casp3 SENP sel inactive | Luc interf inactive
Cc1cc2cc(C#N)c(SCC(=O)Nc3nonc3C)nc2cc1C	SENP6 inh 99 | SENP8 conf inactive | SENP6 confirm inactive | SENP7 conf inactive | Casp3 SENP sel inactive | Luc interf inactive
Cc1ccccc1N1C(=O)c2cc(S(N)(=O)=O)c(Cl)cc2NC1C (stereo not given)	none (no result: HSP90 inh)
O=C(/C=C/c1cccc(F)c1)N1CCc2ccccc21	SENP8 block-1 72, SENP6 inh 74, SENP7 inh 95 | SENP8 conf inactive | SENP6 confirm inactive | SENP7 conf inactive | Casp3 SENP sel inactive | Luc interf inactive
c1ccc(-c2cn3ccccc3n2)cc1	none (no result: SENP8 block-1, SENP6 inh, SENP7 inh, HSP90 inh)
Cc1ccnc2ccc(-c3nc4ccccc4o3)cc12	SENP8 block-1 71, SENP6 inh 88, SENP7 inh 83 | SENP8 conf inactive | SENP6 confirm inactive | SENP7 conf 58 | Casp3 SENP sel inactive | Luc interf inactive
COc1ccc(-c2csc(Nc3cc(C)ccn3)n2)cc1C	none

Screening results as filed in PubChem BioAssay.
